# Source: PubChem BioAssay (National Center for Advancing Translational Sciences (NCATS))
# Shiga toxin inh = A qHTS for Small Molecule Inhibitors of Shiga Toxin. inhibition, % at 38.7 µM. hit rate 9.2% among 290,000. Vero cells, Shiga toxin protein synthesis inhibition reporter; in the data active means inhibition mostly above about 28%, no sharp cut-off; inactive means mostly below about 43%; further: 0% is about no effect
# TbPYK inhibitor = qHTS of Trypanosoma Brucei Inhibitors | pyruvate kinase (Trypanosoma brucei), Q57TT1 | TbPYK enzyme, Kinase-Glo Plus ATP luminescence, 45 min | Potency, µM (highest dose often 76.8 µM), for the others: at the top dose activity, negative = inhibition, usual class: inhibitors | hit rate 0.12% among 410,000 | AID 624173, 2012; further: potency means the concentration at half of the fitted maximal effect; on the % scale 0 is the no-effect control and ±100 the full control effect; nearly all actives have a fitted effect of over 50% in size
#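 T. brucei PYK with substrate was exposed to pin-transferred compounds across a concentration series, then started with 130 uM ADP (final). After 45 min at room temperature, Kinase-Glo Plus luminescence was read, normalized and curve-fitted.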
# Cycloheximide cs = Cycloheximide Counterscreen for Small Molecule Inhibitors of Shiga Toxin. AID 2314, 2010. cell reporter, cycloheximide protein synthesis inhibition counterscreen. hit rate 12% among 300,000. max response, %; in the data active means max response mostly above about 13%, no sharp cut-off; inactive means mostly below about 14%; further: read at 38.3 µM for the half of the compounds with a filed dose; 0% is about no effect
# LmPK inhibitor = qHTS Assay for Inhibitors of Leishmania Mexicana Pyruvate Kinase (LmPK); hit rate 0.37% among 290,000; purified LmPK, Kinase-Glo ATP luminescence, 1 h; Q27686; Potency, µM (series often up to 57.5 µM), for inactives: at the top dose activity change, negative = inhibition, hits mostly inhibitors; AID 1721, 2009; further: potency means the concentration at half of the fitted maximal effect; on the % scale 0 is the no-effect control and ±100 the full control effect
#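 0.1 nM LmPK, 0.5 mM PEP, 0.1 mM ADP; 50 mM imidazole pH 7.2, 7 mM MgCl2, 50 mM KCl; 1 h RT. Kinase-Glo luminescence readout, normalized to no-enzyme (full inhibition) and uninhibited wells.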
# Sm TGR block = qHTS Assay for the Inhibitors of Schistosoma Mansoni Peroxiredoxins; purified TGR, DTNB reduction, TNB absorbance 405 nm; Potency, µM (top dose mostly 114 µM), without a hit: at the top dose activity change, negative = inhibition, most hits filed as inhibitors; AID 485364, 2010; Schistosoma mansoni thioredoxin glutathione reductase (TGR), Q962Y6; hit rate 3% among 360,000; further: potency means the concentration at half of the fitted maximal effect; on the % scale 0 is the no-effect control and ±100 the full control effect; nearly all actives have a fitted effect of over 60% in size
#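 TGR 20 nM + NADPH 100 uM (dispensed conc.), cpd preinc 15 min RT; start with NADPH (500 uM addition) then DTNB (15 mM addition). Kinetic TNB absorbance, 405 nm filter. Four-parameter Hill fit across titration.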
# FBPA Giardia inh = qHTS Assay for Inhibitors of Fructose-1,6-bisphosphate Aldolase from Giardia Lamblia. A8B2U2. purified Giardia FBPA. Potency, µM (series often up to 59.6 µM), for inactives: at the highest dose activity, negative = inhibition, usual class: inhibitors. hit rate 0.71% among 290,000. AID 2451, 2010; further: potency means the concentration at half of the fitted maximal effect; on the % scale 0 is the no-effect control and ±100 the full control effect; nearly all actives have a fitted effect of over 55% in size
# Target sequence (A8B2U2 whole entry, looked up): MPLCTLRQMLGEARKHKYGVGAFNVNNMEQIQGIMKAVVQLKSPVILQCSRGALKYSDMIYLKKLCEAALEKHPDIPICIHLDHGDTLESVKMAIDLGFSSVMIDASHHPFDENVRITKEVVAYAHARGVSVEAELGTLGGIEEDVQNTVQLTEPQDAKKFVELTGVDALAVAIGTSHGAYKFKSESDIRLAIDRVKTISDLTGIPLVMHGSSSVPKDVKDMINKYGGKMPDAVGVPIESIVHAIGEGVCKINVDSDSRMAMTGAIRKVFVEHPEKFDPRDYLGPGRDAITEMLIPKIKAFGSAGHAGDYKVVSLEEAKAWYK
#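 40 nM FBPA preincubated 10 min at RT with compound (up to 57.5 uM final), then substrate plus GAPDH/TPI/NAD/arsenate coupling and diaphorase/resazurin added. Fluorescence read after 20 min at RT, 525/598 nm.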
# Numbers without * were called inactive; ? = inconclusive; nt = no result given; + = active, no number; [ ] = dose if it differs, or a comment. Many of the other results were omitted from the sample, so hits are more common in it than they were. Unless noted, the call rests on the fitted dose curve; in most records, active means well fitted curve in the direction sought with a large enough effect; inconclusive means small, poorly fitted or top-dose-only effect, or another doubt; inactive means no such curve, though single readings can be large; an effect the other way counts as inactive or inconclusive.
SMILES,Shiga toxin inh,TbPYK inhibitor,Cycloheximide cs,LmPK inhibitor,Sm TGR block,FBPA Giardia inh
COc1ccc(-c2cn(CCCOCc3ccccc3)nn2)cc1,25*,2%,16*,9%,4%,-10%
CC(=O)Nc1ccc(C(=O)OCC(=O)N2CCC(Cc3ccccc3)CC2)cc1,nt,6%,nt,nt,-7%,nt
Cc1ccc(NC(=O)c2cn(-c3cccc(C)n3)cn2)cc1,90*,0%,39*,-4%,9%,1%
Nc1nc(F)nc2c1ncn2[C@@H]1O[C@H](COP(=O)(O)O)[C@@H](O)[C@@H]1O,nt,2%,nt,nt,nt,nt
Cc1ccc(SCCC(=O)N(C)C)cc1,23,8%,17*,-12%,-5%,-1%
Cc1cc(C(=O)CSc2nnnn2C)c(C)n1-c1ccc2c(c1)OCCO2,142*,7%,37*,5%,35µM*,?
O=C(c1cc2cc(Br)ccc2[nH]1)N1CCC2(CC1)OCCO2,46,-9%,28*,7%,-16%,nt
CS(=O)(=O)N1CCC2(CCCN(Cc3ccc(C#N)cc3)C2)CC1,nt,-10%,nt,nt,nt,9%
COc1ccc(CCNC(=O)c2cc3c(=O)n(C)c4ccccc4c3s2)cc1OC,nt,3%,nt,nt,-1%,nt
O=[N+]([O-])c1ccc(S(=O)Cc2ccccc2)c([N+](=O)[O-])c1 (configuration not stated),nt,3%,nt,nt,nt,nt
Cc1ccc(-c2c(C#N)c(N)nc3c2CCCCC3)o1,-6,-12%,-4,-3%,-24%,-9%
COc1ccccc1N1CCN(C(=O)CSc2ncccc2-c2nc3ccccc3[nH]2)CC1,14,5%,21*,-1%,-5%,-1%
CCOc1ccc(NC(=O)CN2C(=O)c3ccccc3Sc3ccc(C(=O)OC)cc32)cc1,nt,4%,nt,nt,3%,nt
COc1ccc(C(=O)N2c3nc(-c4ccco4)nn3C3(CCCCC3)[C@@H]3CCCC[C@@H]32)cc1OC,nt,?,nt,nt,11µM*,nt
O=C(Nc1cccc(S(=O)(=O)N2CCCCC2)c1)c1cc2ccccc2o1,nt,-9%,nt,nt,1%,nt
NC(=O)c1ccccc1N/C=C/C(=O)c1cccs1,45*,-14%,44*,16µM*,-30%,1%
COc1ccc(NC(=O)c2ccc(Br)o2)c([N+](=O)[O-])c1,41,-8%,19*,-12%,-20%,6%
CC(Oc1ccccc1)c1ccnc(N)n1 (configuration not stated),22,4%,22*,0%,nt,0%
Cc1ccc(NC(=S)c2nc3ccccc3[nH]2)cc1,66*,-12%,72*,?,8%,7%
CC1CCc2c(sc(/N=C/c3ccco3)c2C(N)=O)C1 (configuration not stated),74*,-6%,38*,-1%,?,-18%
CC(C)=CC(=O)OCC(=O)Nc1cccc([N+](=O)[O-])c1,-11,-9%,1,-2%,-6%,-1%
CC(=O)c1cn(CCOc2ccc(F)cc2)c2ccccc12,nt,3%,12*,-2%,-2%,-1%
CN(C)[C@@H]1C(=O)C(C(N)=O)=C(O)[C@@]2(O)C(=O)C3=C(O)c4c(O)cccc4[C@@](C)(O)C3[C@H](O)C12 (some centres not stated),nt,-13%,nt,nt,8.9µM*,nt
CCN1CCOC(CC(=O)Nc2cccc([N+](=O)[O-])c2)C1=O (configuration not stated),-7,3%,16,2%,11µM*,3%
COc1ccc(CNc2ncnc3c2[nH]c2ccccc23)cc1,0,?,0,6%,2%,-3%
SMILES,Shiga toxin inh,TbPYK inhibitor,Cycloheximide cs,LmPK inhibitor,Sm TGR block,FBPA Giardia inh
NC(=S)N/N=C/c1cn(CCC(=O)O)nc1-c1cccc(Br)c1,2,3%,-1,2%,8%,?
O=C(OCc1c(F)cccc1Cl)c1cccnc1Cl,6,-2%,-3,-4%,8%,10%
COc1cc(C(=O)CSc2nccn2C)cc(OC)c1OC,32,-9%,1,3%,0%,-30%
O=C(O)CN1C(=O)/C(=C/c2ccccc2Br)Oc2ccccc21,-6,-3%,12,-6%,0%,12%
O=[N+]([O-])c1cccnc1Sc1ccc(Cl)cc1,24,4%,-7,0%,0%,3%
CCCc1ccc(OCc2ccc(C(=O)NN)o2)c(OC)c1,41*,-1%,22*,0%,-8%,3%
COc1ccc(/C=C/C(=O)c2ccc([N+](=O)[O-])o2)cc1,nt,-4%,nt,nt,?,nt
Oc1cccc(/C=N/N2CCN(c3ccccn3)CC2)c1,128*,-8%,40*,-5%,-5%,1%
O=C(OCc1ccc(F)cc1)c1ccc2ccccc2n1,46*,6%,25*,1%,3%,4%
Cc1ccc(OCC(=O)N2CCc3ccccc32)cc1,84*,-6%,76*,-14%,0%,-4%
COc1ccc(NC(=O)Cn2nc(C)c3nn(-c4ccc(Cl)cc4)c(C)c3c2=O)cc1,nt,-13%,nt,nt,5%,nt
O=C(Nc1ccccc1C(F)(F)F)C1CCN(C(=O)c2cccs2)CC1,1,1%,-3,-2%,0%,6%
Cc1ccc(-c2nn3c(C)nnc3s2)cc1NC(=O)c1ccc(Br)o1,19,0%,-1,5%,50µM*,2%
CN(N=O)C(=O)N[C@H]1[C@@H](O)[C@H](O)[C@H](CO)O[C@@H]1O,nt,-10%[33.2 µM],nt,nt,nt,2%[21.7 µM]
CC(Sc1nnc(Cc2ccccc2)o1)C(=O)Nc1ccccc1[N+](=O)[O-] (configuration not stated),nt,0%,nt,nt,-8%,nt
CC(C)NCc1nnc(-c2ccccc2Cl)o1,39*,7%,15,-3%,3%,-2%
Cc1ccc(-c2nn(Cc3ccccc3)cc2C=O)cc1,55*,-7%,85*,-4%,-10%,6%
CCOC(=O)/C=C(C)\C=C\c1c[nH]c2ccccc12,56*,0%,30*,4%,?,-9%
O=C(O)c1cccc(NC(=O)c2cn(-c3ccccc3)nc2-c2cc3ccccc3o2)c1,-5,-8%,-2,2%,-3%,15%
COc1cc(C(O)C(=O)O)ccc1O (configuration not stated),nt,-2%,nt,nt,10µM*,?
CCc1ccc(NC(=S)Nc2cccc3cnccc23)cc1,65*,-4%,36*,3%,?,?
CC[N+](C)(CC)CCCCOc1ccc2c(c1)C(=O)c1cc(OCCCC[N+](C)(CC)CC)ccc1-2,10,?,-1,-1%,5.6µM*,-18%
